Measured values reported in PubChem BioAssay (NCI).
The panel holds about 79,000 compounds, 15% with a hit somewhere; the sample as a whole holds those more often. Activity calls are given as the source filed them. No stated cut-off is given here; in the data, active means growth inhibition above about 70%; inactive means the rest.

Tests used:
[1] = NCI Yeast Anticancer Drug Screen. Data for the rad50 strain (AID 155);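 further: 0% = growth of vehicle-only cultures of the same strain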; settings: S. cerevisiae rad50 strain growth inhibition; at 50.0 µM; active compounds read high
Method in brief: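 Growth of the mutant yeast was measured after compound exposure and referenced to vehicle-treated cultures.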

[2] = NCI Yeast Anticancer Drug Screen. Data for the mec2-1 strain (AID 157); settings: S. cerevisiae mec2-1 strain, at 50.0 µM, active compounds read high
Method in brief: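 Yeast mec2-1 mutant treated with compound. Readout: growth inhibition vs vehicle controls.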

[3] = NCI Yeast Anticancer Drug Screen. Data for the sgs1 mgt1 strain (AID 161);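 further: 0% = growth of cultures given vehicle only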; settings: S. cerevisiae sgs1 mgt1 strain, at 50.0 µM, active compounds read high
Method in brief: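 Inhibition of yeast growth, normalised to vehicle-treated controls, is reported for a strain bearing genetic alterations in DNA damage repair.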

[4] = NCI Yeast Anticancer Drug Screen. Data for the cln2 rad14 strain (AID 165);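 further: 0% = growth equal to vehicle treated cultures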; settings: S. cerevisiae cln2 rad14 strain, at 50.0 µM, active compounds read high
Method in brief: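 cln2 rad14 yeast strain; compound exposure; growth inhibition read vs vehicle controls.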

[5] = NCI Yeast Anticancer Drug Screen. Data for the bub3 strain (AID 167); settings: S. cerevisiae bub3 mutant strain, at 50.0 µM, active compounds read high
Method in brief: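 Whole-cell yeast assay. The mutant strain was incubated with compounds, and growth inhibition was determined by comparison with vehicle-treated cells.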

[6] = NCI Yeast Anticancer Drug Screen. Data for the mlh1 rad18 strain (AID 175); settings: S. cerevisiae mlh1 rad18 strain growth inhibition; at 50.0 µM; active compounds read high
Method in brief: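 Yeast w/ defined DNA-repair lesions; compound exposure; growth vs vehicle controls → % inhibition.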

Measured: growth inhibition

C[n+]1ccc(/C(C#N)=N/O)cc1
inactive: [1] -16.4% | [2] -39.9% | [3] -20.6% | [4] 20.6% | [5] -25.8% | [6] -28.9%

[NH-]C(CC(N)=O)C(=O)O.[NH-]C(CC(N)=O)C(=O)O.[Zn+2] (stereo unspecified)
inactive: [1] -3.15% | [2] -2.05% | [3] -3.9% | [4] -18.1% | [5] -2.75% | [6] 5.25%

Cc1nn(-c2ccccc2)nc1C(=O)Nc1ccc2[nH]ncc2c1
inactive: [1] -39.2% | [2] -48.1% | [3] -8.95% | [4] -15.8% | [5] -22.9% | [6] -24.6%

CCN(CC)CCCC(C)NC1CCCc2cc3c(cc21)C(=O)c1ccccc1C3=O (stereo unspecified)
inactive: [1] 34% | [2] 13.8% | [3] 38.1% | [4] 14.9% | [5] -4.5% | [6] 33.1%

O=P(CCC(CC(F)(F)C(F)(F)C(F)(F)C(F)(F)C(F)(F)C(F)(F)C(F)(F)F)P(=O)(N1CC1)N1CC1)(N1CC1)N1CC1 (stereo unspecified)
inactive: [1] 5.1% | [2] 3.5% | [3] -1.6% | [4] -5.1% | [5] -0.35% | [6] 2.35%

CC(COc1ccccc1)OC(=O)CCl (stereo unspecified)
inactive: [1] 0.75% | [2] 5.6% | [3] -6.65% | [4] -16.9% | [5] -16.5% | [6] 27.6%

CC1=NN2C(c3ccc(C)cc3)=CSC2=NC(C)(C)C1
inactive: [1] 20.6% | [2] -1.45% | [3] 2.45% | [4] 19.8% | [5] 5% | [6] -1.1%

O=S1(=O)OCCOS(=O)(=O)C1I
inactive: [1] -8.1% | [2] -30.2% | [3] -12.4% | [4] 11.3% | [5] -21.5% | [6] -29.6%

CC(=O)c1cc2c(cc1C)C(C)=C(C)C2(C)C
inactive: [1] -3.1% | [2] -2.35% | [3] 1.55% | [4] -13.4% | [5] 0.65% | [6] -2.9%

CCCCOC1NC(=O)Oc2ccccc21 (stereo unspecified)
inactive: [1] -9.35% | [2] 4% | [3] -3.15% | [4] -28.5% | [5] -4.95% | [6] 15.1%

Cc1c([N+](=O)[O-])ccc2c1C(=O)c1ccccc1C2=O
inactive: [1] -41.6% | [2] -0.35% | [3] -39.9% | [4] 2.7% | [5] -5.7% | [6] 39.5%

COc1ccc(C)cc1N
inactive: [1] 19.2% | [2] -5.3% | [3] -1.15% | [4] 24.4% | [5] -3.2% | [6] 24.4%

O=C1C2C(C(=O)N1c1ccccc1)C1(c3ccccc3)CCC2(C(=O)c2ccccc2)O1 (stereo unspecified)
inactive: [1] 56.4% | [2] -14.3% | [3] 39.6% | [4] -16.4% | [5] 9.05% | [6] 23.4%

N#CCSc1c(-c2ccccc2)c(=O)n(-c2ccccc2)c(=S)n1-c1ccccc1
inactive: [1] 20.7% | [2] -17.9% | [3] -2.3% | [4] -16.8% | [5] -20.6% | [6] -0.65%

O=C(c1ccccc1)C1N=NN(Cc2ccccc2[N+](=O)[O-])C1C(=O)c1ccccc1 (stereo unspecified)
inactive: [1] -6.75% | [2] -30.9% | [3] -25.1% | [4] -57.5% | [5] -1.45% | [6] -0.65%

CC1(C)OCC2OC(O)C(OS(=O)(=O)c3ccc([N+](=O)[O-])cc3)C2O1 (stereo unspecified)
inactive: [1] -5.5% | [2] -2.55% | [3] -0.5% | [4] -33% | [5] -10.9% | [6] -30.3%

COc1ccc(NNc2ccc(OC)cc2)cc1
inactive: [1] 0.95% | [2] 7.65% | [3] -4.7% | [4] 17.9% | [5] -5.1% | [6] -9.5%

CC1OC(n2cc(F)c(=O)[nH]c2=O)CCC1O (stereo unspecified)
inactive: [1] 7% | [2] 10.2% | [3] 33.2% | [4] -10.1% | [5] -29.2% | [6] -60.5%

CS(=O)(=O)OCC(Cc1ccccc1)N1C(=O)c2ccccc2C1=O (stereo unspecified)
inactive: [1] 1.3% | [2] 4.05% | [3] 17.9% | [4] 12.2% | [5] 26.9% | [6] 34.1%

COc1cc(O)c2c(c1)Cc1cc(C)cc(O)c1C2=O
inactive: [1] 10.2% | [2] -1% | [3] 6.2% | [4] 22.5% | [5] 16.6% | [6] 1.65%

Cc1ccc2[nH]c(-c3ccccc3)cc2c1
inactive: [1] -1.85% | [2] -21.6% | [3] -10.6% | [4] -27.8% | [5] -8.15% | [6] -9.8%

Cn1c(=O)c2c(nc(/N=C/c3ccncc3)n2C)n(C)c1=O
inactive: [1] -3.35% | [2] -5.95% | [3] -5.9% | [4] -75.7% | [5] -16.8% | [6] -2.85%

OCCc1ccccc1CCO
inactive: [1] -29.6% | [2] -17.8% | [3] -13.2% | [4] -16.9% | [5] -5.4% | [6] 8.5%

CC(Cl)CNC(=O)Nc1cccc2c1CCCC2 (stereo unspecified)
inactive: [1] 3.45% | [2] 10.2% | [3] -1.9% | [4] -48.6% | [5] -22.2% | [6] -1.4%

OCC(O)COCC#Cc1ccccc1 (stereo unspecified)
inactive: [1] 6% | [2] 1.85% | [3] 3.1% | [4] -60.2% | [5] -14.6% | [6] 16.2%

C=CCOC(=O)Oc1ccc(Cl)cc1
inactive: [1] 27.6% | [2] -13.9% | [3] 23.1% | [4] -0.85% | [5] -2.7% | [6] 28.6%

N=C(/C(=C/c1cccc2ccccc12)c1ccccc1)c1ccccc1
inactive: [1] 13.8% | [2] 10.2% | [3] 14.1% | [4] -7.6% | [5] -13.7% | [6] 13.6%

Fc1ccccc1-c1nnc(-c2ccc3ccccc3c2)o1
inactive: [1] 33.1% | [2] 14.8% | [3] 32.4% | [4] 23.9% | [5] 40.5% | [6] 14.7%

CCOC(=O)c1ccc(NN=NC(C)(C)C)cc1
inactive: [1] 10.8% | [2] -8.5% | [3] -15.2% | [4] -29.2% | [5] -7.3% | [6] -11.1%

Cc1ccc(NC(=O)COc2cc(Cl)c(Cl)cc2Cl)cc1[N+](=O)[O-]
inactive: [1] -8.55% | [2] -9.1% | [3] -6.6% | [4] 10.2% | [5] 0.1% | [6] 0.4%

NNC(=O)C(CC(C(=O)NN)C(=O)NN)C(=O)NN
inactive: [1] 47.5% | [2] -1.5% | [3] 5.25% | [4] -22.5% | [5] 13.9% | [6] 29.7%

O=C1c2cccc3c(Br)ccc(c23)C(=O)N1C1CCCCCCCCCCC1
active: [1] 99.2% | [2] 99.5% | [3] 99.5% | [4] 98.5% | [5] 99.2% | [6] 99.5%

CCOC(=O)C(C)CC(C)C(=O)OCC (stereo unspecified)
inactive: [1] 20.6% | [2] -26% | [3] -19.3% | [4] -2.85% | [5] 9.9% | [6] 2.5%

CCOC(=O)C1=C(C(C)=O)C(c2ccc(OC)c(OC)c2)C(C(C)=O)=C(C(=O)OCC)N1
inactive: [1] 35.5% | [2] 12.9% | [3] 8.9% | [4] 35% | [5] -4.95% | [6] 8.55%

COC(=O)c1ccc(SCCC(C)=O)cc1
inactive: [1] -8% | [2] 5.3% | [3] -12.1% | [4] 9.9% | [5] 25.9% | [6] 0.7%

COc1ccc(C(O)C(C)C(O)(C(F)(F)F)C(F)(F)F)cc1 (stereo unspecified)
inactive: [2] 67.7% | [4] 63.8%
active: [1] 70.5% | [3] 89.3% | [5] 72.7% | [6] 90%

C(=NC12CC3CC(CC(C3)C1)C2)C1CCCCC1
inactive: [1] -17.1% | [2] -24.8% | [3] 0.05% | [4] 3% | [5] 4.8% | [6] -2.5%

COC1C(=O)CCC2(CO2)C1(O)C1(C)OC1CC=C(C)C (stereo unspecified)
inactive: [1] -22.9% | [2] -34.4% | [3] -31.6% | [4] -5.2% | [5] -28.2% | [6] -25.8%

O=C(NCc1ccccc1)c1ccc([N+](=O)[O-])cc1
inactive: [1] -7.2% | [2] 13.8% | [3] 10.3% | [4] -44.2% | [5] 22.8% | [6] 11.7%

CC(C)(O)C(C)(O)C#CC(C)(O)C(C)(C)O (stereo unspecified)
inactive: [1] -2.65% | [2] 1.2% | [3] 1.3% | [4] -15.2% | [5] 2.5% | [6] 6.75%

CC1(C)CCC(C)(C)c2cc(C(=O)O)ccc21
inactive: [1] 7.55% | [2] 5.3% | [3] 1.55% | [4] 5.4% | [5] 14.4% | [6] 5.05%
